Screening data from PubChem.
This is a sample that favours compounds with a hit; in the whole collection about 4% have one here.
Measles CPE – protection of cells from measles virus | Measles virus-infected cells, CPE protection, absorbance | protection (pct of control), % at 4 µM | hit rate 1.5% among 140,000; in the data active = protection mostly above about 24%, no sharp cut-off; inactive = mostly below about 26%
Cl transport mod – modulates chloride dependent transport by human KCC2; Q9H2X9; KCC2 cells, thallium flux FluoZin-2 fluorescence; B-score of Tl+ flux slope (higher = more flux/activation; lower = inhibition) at 10 µM; hit rate 2.2% among 190,000; AID 1456;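 active = thallium flux slope and its plate-corrected score both differing from the plate sample mean at a set confidence after two filtering rounds, in either direction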;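 note: slope of fluorescence scaled to starting intensity during 10 to 20 s after thallium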
ROMK mod – modulates human ROMK potassium channel activity. Tet-inducible ROMK, thallium flux fluorescence; actives lie on both sides. hit rate 2% among 130,000. B-score at 10 µM. P48048;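 active = signal ratio slope over the read window, or its plate-corrected B-score, at least 3 SD from the plate mean, either direction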;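 note: B-score of the F/F0 ratio slope over 7 to 12 s after thallium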
Target sequence (P48048 whole entry, looked up): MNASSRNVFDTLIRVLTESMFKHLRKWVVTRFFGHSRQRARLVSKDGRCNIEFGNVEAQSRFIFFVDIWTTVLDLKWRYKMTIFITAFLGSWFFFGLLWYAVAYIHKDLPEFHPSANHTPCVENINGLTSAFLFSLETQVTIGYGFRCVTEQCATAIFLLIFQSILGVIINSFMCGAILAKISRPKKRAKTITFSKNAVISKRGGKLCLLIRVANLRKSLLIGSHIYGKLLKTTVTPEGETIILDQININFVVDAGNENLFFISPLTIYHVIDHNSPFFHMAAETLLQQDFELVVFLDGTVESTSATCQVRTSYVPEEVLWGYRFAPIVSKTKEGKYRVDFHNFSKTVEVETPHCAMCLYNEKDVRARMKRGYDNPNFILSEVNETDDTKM
Arbovirus inh – antivirals against arbovirus infection; hit rate 0.37% among 200,000; inhibition, % at 10 µM; arbovirus infection cell-based antiviral screen; in the data active = inhibition above about 30%
HSV augment – HSV replication enhancement; maximum fold increase; hit rate 0.005% among 220,000; HSV replication augmentation in cells, fold increase; in the data active = maximum fold increase above about 1.5; inconclusive = no clear call, values can overlap the other calls; tested in PC3 cells
KCC2 secondary – KCC2 (human) modulation, secondary assay; shares compounds with Cl transport mod; AID 1713; hit rate 15% among 3,700; HEK293-KCC2, thallium flux, FluoZin2 fluorescence; stronger effect = higher value; normalised thallium flux (F/F0 slope) at 10 µM;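 active = thallium flux slope above the same plate's solvent-only control mean plus 3 SD; inconclusive = the two replicate wells disagree; inactive = no significant difference from solvent-only control wells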
KCC2 bumet counter – thallium flux persisting under bumetanide in KCC2 cells, counter-screen secondary assay. AID 1714. HEK293-KCC2 + bumetanide/ouabain, thallium flux FluoZin2; stronger effect = higher value. hit rate 49% among 3,700. normalized thallium flux at 10 µM. shares compounds with Cl transport mod;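 active = thallium entry rate above the same plate's blocked-transporter control wells by more than 3 SD; inconclusive = the two repeat wells disagree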;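 note: raw slope of fluorescence over initial fluorescence between 10 and 20 s after thallium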
KCC2 sec2 – confirmation of human KCC2 transport modulators; shares compounds with Cl transport mod; HEK293-KCC2, thallium flux FluoZin2 fluorescence; actives lie on both sides; F/F0 rise rate, 10–20 s post-thallium; normalized thallium flux at 10 µM; hit rate 23% among 3,700;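 active = thallium flux slope more than 3 SD above or below the plate's solvent-only control mean, mostly below; inconclusive = the two repeat wells disagreed; inactive = no significant shift from solvent-only controls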;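 note: raw slope with 0.1% DMSO as baseline and bumetanide as block control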
HEK counter1 – counter-screen for KCC2 modulators: effect in parental HEK293 cells. thallium flux rate (normalised fluorescence) at 10 µM. AID 1716. thallium flux FluoZin2, ouabain; baseline-ratio fluorescence slope, 10–20 s after thallium. hit rate 46% among 3,700. shares compounds with Cl transport mod;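 active = thallium flux rate significantly above the same plate's solvent-only control wells, beyond their mean plus 3 SD; inconclusive = the two replicate wells gave conflicting results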
KCC2 ouabain – confirmation of human KCC2 modulators with ouabain | raw Tl+ flux slope (below DMSO = inhibition, above = activation) at 10 µM | hit rate 48% among 3,700 | HEK293-KCC2, thallium flux FluoZin2 fluorescence; bidirectional: low = inhibitor, high = activator | shares compounds with Cl transport mod | AID 1717;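 active = thallium flux slope beyond 3 SD from same-plate DMSO control mean in most replicates, usually higher, sometimes lower; inconclusive = repeat tests gave conflicting results; inactive = no significant difference from controls in most replicates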;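 note: slope of initial-normalized fluorescence between seconds 10 and 20 after thallium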
HEK counter2 – counter-screen for KCC2 modulators: effect in parental HEK293 cells | AID 1718 | hit rate 33% among 3,700 | thallium flux FluoZin-2 fluorescence slope | thallium flux slope at 10 µM | shares compounds with Cl transport mod;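 active = thallium flux slope above the same plate's solvent-control mean plus 3 SD in both duplicate wells; inconclusive = duplicate wells that disagreed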;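 note: run without ouabain in cells lacking the KCC2 cotransporter; slope of fluorescence scaled to its starting value between 10 and 20 s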
Active calls of the source: *; i = inactive; u = inconclusive; x = not tested or not shown.

SMILES	Measles CPE	Cl transport mod	ROMK mod	Arbovirus inh	HSV augment	KCC2 secondary	KCC2 bumet counter	KCC2 sec2	HEK counter1	KCC2 ouabain	HEK counter2
C=CCn1c(COc2ccccc2)nnc1SCc1ccc(C#N)cc1	9.9	-0.503	x	-1.8	i	x	x	x	x	x	x
O=C(COc1ccccc1)Nc1nc2ccccc2[nH]1	4.0	-0.368	0.269	3.8	i	x	x	x	x	x	x
COC(C/C=C/C(=O)[C@H](C)OCc1ccccc1)OC	x	x	x	x	i	x	x	x	x	x	x
CC(C)Cn1c(N)c(C(=O)CSc2nc3ccccc3c(=O)n2CCCN2CCOCC2)c(=O)n(C)c1=O	x	-0.418	0.58	0.8	i	x	x	x	x	x	x
O=C(Nc1cccnc1)OC1CCCC1	x	0.072	0.348	3.6	i	x	x	x	x	x	x
Cc1cc(Br)ccc1OCC(=O)NNC(=O)C(=O)Nc1ccccc1	x	x	x	5.2	i	0.0225*	0.093*	u	0.0871*	0.075*	0.0725*
CC[C@@H](C)C(NC(=O)OC(C)(C)C)c1cn([C@@H](Cc2cc3ccccc3[nH]2)C(=O)N2CCN(C(=O)OC(C)(C)C)CC2)nn1 (some centres undefined)	x	-0.484	x	-12.8	i	x	x	x	x	x	x
CC(C)c1ccc(CN2CCN(C(=O)CCl)CC2)cc1	x	0.946	-0.536	-0.2	i	x	x	x	x	x	x
Clc1cccc(-c2cc3nc4c(c(N5CCNCC5)n3n2)CCCC4)c1	20.6	0.756	x	-37.2	i	x	x	x	x	x	x
O=C(CSc1cccc[n+]1[O-])Nc1ccc(C(F)(F)F)cc1[N+](=O)[O-]	x	1.24	-0.0998	3.6	i	x	x	x	x	x	x
NC(N)=N/N=C/c1cccc([N+](=O)[O-])c1O	x	-0.252	-0.19	-1.7	i	x	x	x	x	x	x
Cc1ccc(C)c(NC(=O)c2cc(-c3cccnc3)nc3ccccc23)c1	x	0.772	-0.471	-7.8	i	x	x	x	x	x	x
COc1ccc(OCCNc2cc(N3CCOCC3)ccc2[N+](=O)[O-])cc1	3.6	-4.74*	x	0.0	x	0.0083	0.00611	0.0338	0.00742	0.0211	0.0105
COc1cc(OC)c(NC(=O)C(=O)CC(=O)c2ccc(C)cc2C)cc1Cl	x	16.4*	-0.466	-14.5	i	0.0105	0.0462*	0.0307	0.0191*	0.0272	0.0123*
COc1ccc(C(=O)CSc2nc(C(C)(C)C)nc3ccccc23)cc1	x	0.801	1.47	-8.0	i	x	x	x	x	x	x
Cc1nc(Nc2ccc3c(c2)OCCO3)c2c(C)c(C)sc2n1	x	7.15*	-0.961	-11.0	i	0.00563	0.0207*	0.0393*	0.019*	0.0306*	0.0214*
CCNC(=O)NC(=O)COC(=O)CCc1nc(=O)c2ccccc2n1C	x	-0.00963	0.612	-1.5	i	x	x	x	x	x	x
Cc1c(N2C(=O)/C(=C\c3ccccc3O)SC2=S)c(=O)n(-c2ccccc2)n1C	x	51.9*	x	x	i	0.027*	0.0625*	0.0679*	0.0678*	0.0626*	0.0636*
CCCCC(=O)Nc1ccc(NC(=S)NC(=O)c2ccco2)cc1OC	x	13.3*	x	x	i	0.0222*	0.0474*	u	0.0202*	0.0264*	0.0219*
CCc1ccc(OCCNC(=O)c2cc(SC)ccc2Cl)cc1	5.4	-6.29*	0.0671	12.7	x	0.00668	0.00528	0.0251*	0.00707	u	0.0111
COc1cc(C2NC(=O)NC3=C2C(=O)OC3)cc(OC)c1OC (centres undefined)	x	-0.428	x	x	i	x	x	x	x	x	x
COC(=O)c1ccc(C(C(=O)NCc2ccccc2)N(Cc2cccs2)C(=O)c2cnccn2)cc1 (centres undefined)	9.4	x	x	20.4	i	0.00931	0.0059	0.0328	0.00846	0.0202	0.0113
O=C(CSc1cccc2cccnc12)N1CCCC1	2.1	21.6*	x	-37.4	i	0.0056	0.0325*	0.0292	0.0256*	0.0366*	0.0158*
Cc1[nH]n(-c2ccccc2)c(=O)c1C=Nc1cnc2ccccc2c1	6.3	2.47	0.4	-0.3	i	x	x	x	x	x	x
CC(=O)c1c(N2CCOCC2)[nH]c(-c2ccccc2)nc1=S	3.3	13*	0.348	6.1	i	0.0169*	0.0324*	u	0.0187*	0.0406*	u
SMILES	Measles CPE	Cl transport mod	ROMK mod	Arbovirus inh	HSV augment	KCC2 secondary	KCC2 bumet counter	KCC2 sec2	HEK counter1	KCC2 ouabain	HEK counter2
Cc1ccccc1NC(=O)CSc1n[nH]c(-c2ccco2)n1	x	-0.859	0.406	2.2	i	x	x	x	x	x	x
Cc1cc(C)c(NC(=O)CN(c2ccccc2)S(=O)(=O)N(C)C)c(C)c1	19.6	5.18*	0.00741	3.4	i	0.00919	0.00523	0.0344	0.00693	0.0214	0.01
S=c1[nH]c(-c2ccccc2)cn1/N=C/c1ccncc1	x	1.84	-0.488	x	i	x	x	x	x	x	x
Cc1nc(N2CCN(Cc3ccccc3)CC2)nc2c1C(=O)CCC2	7.3	-2.93*	1.17	8.8	x	0.00651	0.00422	u	0.00693	0.0153*	0.00949
CC1Cc2cc(/C=C3/SC(=S)NC3=O)ccc2O1 (centres undefined)	x	80.5*	0.45	x	i	u	0.115*	0.0502*	0.0649*	0.0874*	0.0509*
C/C(=N\NC(=O)Cn1nnc2ccccc21)c1ccco1	x	-0.0397	0.486	-1.2	i	x	x	x	x	x	x
CCOC(=O)CSc1nc2ccccc2c(=O)n1CCCCCC(=O)NCc1ccco1	3.8	-4.07*	x	-5.3	i	0.00838	u	0.0328	0.00705	0.0224	0.0109
Cc1cc(C(=O)NP(=O)(N2CC(C)OC(C)C2)N2CC(C)OC(C)C2)c(C)n1C1CC1 (centres undefined)	x	0.396	-0.387	18.8	i	x	x	x	x	x	x
Cc1ccc(NNC(=O)c2ccc(Cl)cc2)nn1	x	0.292	x	x	i	x	x	x	x	x	x
O=C(NC1CC1)C1=C[C@@H](C2CCCCC2)C[C@@H](OCCCCO)O1	x	0.575	x	0.8	i	x	x	x	x	x	x
Cc1onc(-c2c(Cl)cccc2Cl)c1C(=O)NC(=S)N1CCOCC1	x	8.58*	x	x	i	0.011*	0.0186*	0.029	0.0119*	u	0.00989
CC(C)c1ccc(N2CC(C)(C)C2=O)cc1	x	-0.0227	x	0.5	i	x	x	x	x	x	x
C=CCn1c(=O)/c(=C/c2ccc(Cl)cc2)s/c1=C(/C#N)c1nnc2n1CCCCC2	16.1	-0.521	x	1.2	i	x	x	x	x	x	x
CSCC(=O)N1CCCC(CNC(=O)c2ccc(-c3ccccc3)cc2)C1 (centres undefined)	x	-6.35*	0.301	-2.3	i	0.00841	0.00605	0.0296*	0.00394	0.0155*	0.0107
Cc1ccc2c(c1)C1CN(C)CCC1N2C(=S)NC(=O)c1ccc(Cl)cc1Cl (centres undefined)	x	61.4*	x	x	i	0.0233*	0.106*	0.0301	0.0319*	0.0606*	0.0127*
